Reference: PubChem BioAssay AID2685 (National Center for Advancing Translational Sciences (NCATS), 2010)
In all, about 320,000 compounds went through this assay and about 2,100 (0.66%) were called active. Inconclusive results (about 53%) are left out. The call rests on the fitted dose curve; in most records, active means well fitted inhibition curve with a large enough effect in the signal ratio, with a control signal flat (not every such curve was filed as active); inconclusive means small, poorly fitted or top-dose-only effect, or effect the other way, or a change in a side signal; inactive means flat fitted curve, though single readings scatter; the % refers to the signal ratio. Only a selection was taken, and actives are over-represented in it overall.

Assay: qHTS Assay for Lipid Storage Modulators in Drosophila S3 Cells;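 on cell number change: cells counted by Cell Tracker Red CMTPX staining in the red channel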; on lipid storage change, negative = inhibition: on the % scale 0 is the no-effect control and ±100 the full control effect
Conditions: BODIPY lipid droplet fluorescence, 18-24 h, cells fed with added oleic acid; cell number change: measured here: cell count max response; series mostly up to 46.1 µM; lipid storage change, negative = inhibition: at the top concentration
Method in brief: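 Drosophila S3 cells loaded with oleic acid (400 uM, as added) and compounds at several concentrations; lipid droplets imaged by 488-nm laser-scanning cytometry, 500–530 nm intensity and object ratio to cell channel. Percent activity normalized to 20 uM Triacsin C.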
Potency means the concentration at half of the fitted maximal effect.

SMILES | lipid storage change, negative = inhibition | cell number change [%] | Potency | outcome
CC(C(=O)NC1CCS(=O)(=O)C1)N1C(=O)/C(=C/c2ccc(Cl)cc2)SC1=S (stereo not given) |  | -12.5 | 20.6 µM (active) | 
C(=N\n1cnnc1)/c1ccc2c(c1)OCO2 | 3.76% [at 9.22 µM] (inactive) | 14.5 |  | 
CCN(C(=O)COC(=O)/C(=C/c1ccccc1)n1nnnc1C)C1CCCCC1 |  | -1.15 | 7.31 µM (active) | 
COc1ccc([C@@H]2C[C@H](c3ccccc3)Oc3cc(OC)c(OC)c(OC)c32)cc1 |  | -18.2 | 4.61 µM (active) | 
O=C(COC(=O)c1ccccn1)Nc1cccc(Cl)c1 | -15.1% (inactive) | -4.94 |  | 
O=C(CN1CCC(NC(=O)c2ccccc2F)CC1)NCc1ccc(F)cc1 |  | -14.5 | 20.6 µM (active) | 
Cc1ccc(C(=O)Nc2cccc(C(=O)O)c2)cc1 | -0.691% (inactive) | -13.9 |  | 
O=S(=O)(c1ccc(-c2ccccc2)cc1)N1CCCCC1 |  | 14.2 |  | inactive
CCNC(=S)N1CCc2cc(OC)c(OC)cc2C1COc1ccccc1OC (stereo not given) |  | -25.8 | 11.6 µM (active) | 
CCc1cc(=O)oc2c(C)c(OCC(=O)N3CCC(C(=O)O)CC3)ccc12 | 8.85% (inactive) | -9.69 |  | 
Cc1cccc(NC(=O)Nc2ccccc2)n1 |  | -19.9 |  | inactive
COc1ccccc1NC(=O)CN1CCOCC1 | 20.9% (inactive) | 25.4 |  | 
Cc1c(Br)cc(C(=O)NC2CCCCC2)c(C)c1C | -4.38% (inactive) | -1.86 |  | 
N#Cc1c(-c2ccccc2)cc(-c2ccc3c(c2)OCO3)[nH]c1=O |  | -26.7 | 8.2 µM (active) | 
Cc1cc(SCC(=O)Nc2cccc(S(N)(=O)=O)c2)c(C)cc1Br |  | 15.2 |  | inactive
N#C/C(=C\c1ccc(-c2ccccc2C(=O)O)o1)c1nc2ccccc2[nH]1 | -14.4% (inactive) | -1.22 |  | 
Cc1ccc(C(=O)NCc2ccco2)cc1S(=O)(=O)N1CCOCC1 |  | -14.2 |  | inactive
Cc1cccc(C(=O)Nc2sc3c(c2C#N)CCCCC3)c1 | -3.22% (inactive) | -20.2 |  | 
c1ccc(CNc2nc(NCc3ccccc3)c3ccccc3n2)cc1 |  | -9.51 | 16.4 µM (active) | 
COc1ccc(/C(C)=N/NC(=O)CNC(=O)c2cccnc2)cc1 | 7.97% (inactive) | 7.78 |  | 
S=c1[nH]nc(CNc2cccc(Cl)c2)o1 | 3.6% (inactive) | 5.85 |  | 
COc1ccccc1N1CCN(C(c2cc3cc(C)ccc3[nH]c2=O)c2nnnn2C2CCCC2)CC1 (stereo not given) | 9.5% (inactive) | 10.4 |  | 
Cc1nc2c(sc3nc(N4CCOCC4)c4c(c32)CC(C)(C)OC4)c(-c2ccc(Cl)cc2)c1C(=O)O |  | -7.08 | 16.4 µM (active) | 

SMILES | lipid storage change, negative = inhibition | cell number change [%] | Potency | outcome
O=C(CSc1ccccc1)Nc1cccc(S(=O)(=O)N2CCOCC2)c1 | -7.81% (inactive) | -14.2 |  | 
CCCCC(=O)NC1(C(F)(F)F)C(=O)Nc2c1c(=O)n(C)c(=O)n2C (stereo not given) |  | -5.38 | 18.4 µM (active) | 
Nc1[nH]ncc1C(=O)Nc1cccc(C(F)(F)F)c1 | 13.4% (inactive) | -8.81 |  | 
Cc1ccc(N=Nc2ccc(O)c3ncccc23)cc1 | 0.161% (inactive) | -11.6 |  | 
CSc1nnc(-c2ccccc2)n1C |  | -0.435 |  | inactive
CCC(C(=O)NCc1ccc(F)cc1)N(Cc1ccco1)C(=O)c1snc(C(N)=O)c1N (stereo not given) |  | -6.14 |  | inactive
CCc1ccc(OCCn2ccnc2)cc1 |  | -22.2 |  | inactive
C/C(N)=C(/C#N)C(=O)COC(=O)c1ccc(NC(N)=O)cc1 | 7.52% (inactive) | 13.4 |  | 
COc1ccc(C)cc1S(=O)(=O)N1CCCCC1 |  | 6.88 |  | inactive
COc1ccc(/C=C/C(=O)N2CCN(c3ccccn3)CC2)c(OC)c1OC | -3.76% (inactive) | 5.19 |  | 
O=c1c2ccccc2c(-c2ccccc2)nn1-c1ccccn1 | 21.9% (inactive) |  |  | 
COC(=O)c1ccc(-c2c(-c3ccccc3)ncc3cc(F)ccc23)cc1 | -6.07% (inactive) | -9.19 |  | 
CC(=O)c1ccc(OCC(=O)Nc2ccccc2N2CCCC2)cc1 | -11.1% (inactive) | -18 |  | 
COc1ccc(C2NN=C(c3ccc(C)cc3)S2)cc1 (stereo not given) | 2.54% (inactive) | 14.2 |  | 
c1ccc(CCCN2CCOCC2)cc1 | 15.4% (inactive) | 11.8 |  | 
COc1cc(/C=C2\SC(=S)N(CCC(=O)Nc3ccccc3O)C2=O)cc(OC)c1OC | -14.3% (inactive) |  |  | 
O=C(O)COCc1nc2ccccc2[nH]1 |  | 0.419 |  | inactive
CCOC(=O)CSc1ccc(S(=O)(=O)N(CC)CC)cc1[N+](=O)[O-] | 5.13% (inactive) | 15.5 |  | 
Cc1ccc(C)c(S(=O)(=O)N2CCN(C(=O)c3ccc(C)s3)CC2)c1 | -9.47% (inactive) | 6.27 |  | 
Cc1cc(C)n2nc(C(=O)OCC(=O)Nc3ccc(F)cc3F)nc2n1 |  | 11.7 |  | inactive
CC(=O)c1cccc(NC(=O)NC2CCCc3ccccc32)c1 (stereo not given) | -3.84% (inactive) | -3.38 |  | 
Cc1cc(C)cc(NC(=S)N2CCC(N(C)CC3CCCO3)CC2)c1 (stereo not given) | 2.61% (inactive) | 11.9 |  | 
O=c1oc(-c2cccs2)nc2scc(-c3cccs3)c12 |  | -10.7 | 14.6 µM (active) | 
